The structures appear in SMILES notation. The source made the active and inactive calls. Cut-off read from the data, not from the text of the source: active = fold change permeability below about 0.7 or above about 1.3; inactive = in between.

The test can be described thus: compounds altering in vitro BBB leakiness – cell-based, FITC-avidin fluorescence, HTS, primary screen (AID 1963498). Note: test concentration not given here. The settings on record: brain endothelial barrier, actives lie on both sides.
For the molecule `O=C1/C(=C/c2cccs2)CC/C1=C\c1cccs1`, the fold change permeability is 1.6 (active).

Turning to `N[C@H](CCCP(=O)(O)O)C(=O)O`, the fold change permeability is 1.3 (active).

Regarding `CC(C[N+](C)(C)C)OC(N)=O` (centres undefined), the fold change permeability was 1 (inactive).

On to `O=C(COc1ccc(Cl)cc1)NC1CCC(NC(=O)COc2ccc(Cl)cc2)CC1` (centres undefined), for which the fold change permeability was 0.9 (inactive).

Take `COc1ccc(-c2csc(NC(=O)[C@H]3CCCCN3S(=O)(=O)c3ccc(C)cc3)n2)cc1`: the fold change permeability is 0.9 (inactive).

Consider `O=C(O)c1ccccc1Nc1ccccc1`, for which the fold change permeability was 1 (inactive).

In the case of `Cc1cn([C@H]2C=C[C@@H](CO)O2)c(=O)[nH]c1=O`, the fold change permeability is 1.2 (inactive).

Turning to `CNC[C@H](O)c1ccc(O)c(O)c1`, the fold change permeability was 0.8 (inactive).

Regarding `CC(=O)NCCc1c[nH]c2ccc(O)cc12`, the fold change permeability was 1.1 (inactive).

For the molecule `CC[N+](CC)(CC)CCOc1cccc(OCC[N+](CC)(CC)CC)c1OCC[N+](CC)(CC)CC`, the fold change permeability was 0.8 (inactive).

For `CCC(=O)OCC(=O)[C@@]1(OC(=O)CC)[C@H](C)C[C@H]2[C@H]3[C@H]([C@@H](O)C[C@@]21C)[C@@]1(C)C=CC(=O)C=C1C[C@H]3Cl`, the fold change permeability was 1.5 (active).

On to `C[C@@H](CN1CCC(Cc2ccccc2)CC1)[C@@H](O)c1ccc(O)cc1`, for which the fold change permeability is 1.3 (active).

With `O=C(O)Cc1c[nH]c2ccc(O)cc12`, the fold change permeability was 1.1 (inactive).

Turning to `C[C@@]12C(=O)OC(=O)[C@]1(C)[C@H]1CC[C@@H]2O1`, the fold change permeability was 1.1 (inactive).

As for `Nc1ncn([C@@H]2O[C@H](CO)[C@@H](O)[C@H]2O)c(=O)n1`, the fold change permeability was 1.1 (inactive).

With `O=C(CCc1ccc(O)cc1)c1c(O)cc(O)cc1O`, the fold change permeability is 1 (inactive).

As to `C[C@H](CS)C(=O)N1CCC[C@H]1C(=O)O`, the fold change permeability is 1 (inactive).

Take `O=c1ccn([C@@H]2O[C@H](COP(=O)(O)OP(=O)(O)O)[C@@H](O)[C@H]2O)c(=O)[nH]1`: the fold change permeability is 0.8 (inactive).

On to `C[C@H]1CC(=O)Nc2cc(C(=O)NCCC3CC3)ccc2N1C(=O)N1CC2CC2C1` (some centres undefined), for which the fold change permeability is 1.1 (inactive).

For the molecule `Cc1cccc(C)c1OCC(C)N` (centres undefined), the fold change permeability was 0.8 (inactive).

On to `Cc1nc2ccc(NC(=O)Nc3ccnc4cccnc34)cc2o1`, for which the fold change permeability is 1.4 (active).

For the molecule `S=C(S)N1CCCC1`, the fold change permeability is 1 (inactive).

In the case of `N[C@H](C(=O)O)[C@H](O)C(=O)O`, the fold change permeability was 0.9 (inactive).

Regarding `Cc1cccc(C#Cc2ccccc2)n1`, the fold change permeability was 0.9 (inactive).

Take `CC(C)(C)NCC(O)c1cc(O)cc(O)c1` (centres undefined): the fold change permeability is 0.8 (inactive).

As for `O=C(O)c1cccc(-c2ccc(-c3cn(C(=O)N4CCCCC4Cc4ccccc4)nn3)cc2)c1` (centres undefined), the fold change permeability is 1 (inactive).

Regarding `CN[C@H](CC(C)C)C(=O)N[C@H]1C(=O)N[C@@H](CC(N)=O)C(=O)N[C@H]2C(=O)N[C@H]3C(=O)N[C@H](C(=O)N[C@H](C(=O)O)c4cc(O)cc(O)c4-c4cc3ccc4O)[C@H](O)c3ccc(c(Cl)c3)Oc3cc2cc(c3O[C@@H]2O[C@H](CO)[C@@H](O)[C@H](O)[C@H]2O[C@H]2C[C@](C)(N)[C@H](O)[C@H](C)O2)Oc2ccc(cc2Cl)[C@H]1O`, the fold change permeability is 1.6 (active).

As for `O=C(O)c1cc2cc(Cc3cccnc3)ccc2o1`, the fold change permeability is 0.8 (inactive).

Consider `O=[N+]([O-])c1ccc2c(c1)S(=O)(=O)C=C2`, for which the fold change permeability is 2.1 (active).

In the case of `O=C(O)/C=C/c1cnc[nH]1`, the fold change permeability is 1.4 (active).

For `c1ccc(C2CN3CCSC3=N2)cc1` (centres undefined), the fold change permeability was 1 (inactive).

`N#Cc1c(N2CCCC2)nc(N)c2c(N)nc(N3CCCC3)cc12`: the fold change permeability is 1.8 (active).

Take `OCCN1CCN(CCCN2c3ccccc3C=Cc3ccccc32)CC1`: the fold change permeability was 1.2 (inactive).

Regarding `C/C(=C\c1ccc(C(=O)O)cc1)c1ccc2c(c1)C(C)(C)CCC2(C)C`, the fold change permeability is 1.7 (active).

As for `Cc1c(Cl)cccc1Nc1ncccc1C(=O)O`, the fold change permeability is 1.1 (inactive).

Take `CN1C2CCC1CC(OC(c1ccccc1)c1ccccc1)C2` (centres undefined): the fold change permeability is 1.7 (active).

With `CC(C)CN(C[C@@H](O)[C@H](Cc1ccccc1)NC(=O)O[C@H]1CO[C@H]2OCC[C@H]21)S(=O)(=O)c1ccc(N)cc1`, the fold change permeability was 1.4 (active).

`CC(N)(Cc1ccc(O)c(O)c1)C(=O)O` (centres undefined): the fold change permeability was 0.9 (inactive).

Regarding `O=C(C(c1ccccc1)c1ccccc1)N1CCN(CC(O)COc2cccc3ncccc23)CC1` (centres undefined), the fold change permeability was 0.8 (inactive).

For the origin of these results see PubChem BioAssay.
